# Hit rate of the full screen: of about 320,000 compounds, about 1,400 (0.44%) were called active.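 The calls were made as follows: active = percent inhibition above a per-plate cutoff, the plate mean of test compounds plus 3 SD (cut at about 30% in these data); inactive = the rest.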 Many of the other results were omitted from the sample, so actives are more common in it than they were.
# Target: Female germline-specific tumor suppressor gld-1 (Caenorhabditis elegans) (UniProt Q17339)
# Assay: GLD-1/TGE RNA complex disruptors, primary screen, biochemical, fluorescence polarization (AID 2280);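 also: 0% = DMSO wells with GLD-1 and probe and 100% = wells lacking GLD-1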
# Settings: purified GLD-1 + fluorescein TGE RNA, at 5.96 µM, hits give high values
# Female germline-specific tumor suppressor gld-1 (Caenorhabditis elegans), sequence (Q17339 whole entry, looked up): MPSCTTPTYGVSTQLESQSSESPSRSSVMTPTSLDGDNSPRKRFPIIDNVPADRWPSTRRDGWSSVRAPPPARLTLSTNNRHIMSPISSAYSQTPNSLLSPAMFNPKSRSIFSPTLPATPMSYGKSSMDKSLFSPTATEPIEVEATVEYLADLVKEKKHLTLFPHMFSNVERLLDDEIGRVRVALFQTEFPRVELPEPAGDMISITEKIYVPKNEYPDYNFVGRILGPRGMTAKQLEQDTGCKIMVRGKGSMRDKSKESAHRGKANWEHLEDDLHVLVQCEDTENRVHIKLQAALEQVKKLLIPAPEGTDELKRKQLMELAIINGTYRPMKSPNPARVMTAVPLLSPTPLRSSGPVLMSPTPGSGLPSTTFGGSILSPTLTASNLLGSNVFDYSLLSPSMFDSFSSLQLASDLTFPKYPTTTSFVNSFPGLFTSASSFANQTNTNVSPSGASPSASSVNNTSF
row,SMILES,inhibition
1,O=C(C1=C(O)C(=O)N(Cc2ccccc2)C1c1cccnc1)c1ccco1 (stereo not given),-1.41% (inactive)
2,CCCCCCn1c(CN2CCCC(C)C2)nc2c1c(=O)n(C)c(=O)n2C (stereo not given),9.13% (inactive)
3,FC(F)(F)c1cccc(Nc2ncnc3ccccc23)c1,8.73% (inactive)
4,CCCN(CC(=O)Nc1ccccc1OC)C(=O)CCC(=O)c1ccc(F)cc1,54.8% (active)
5,COC(=O)C1=C(NC(=O)C(C)(C)C)CCS1,5.48% (inactive)
6,COc1cc(C(=O)NCc2cc3cc(Cl)ccc3n2C)cc(OC)c1OC,-2.07% (inactive)
7,CC1(C)CC[C@]2(C(=O)O)CC[C@]3(C)C(=CCC4[C@@]5(C)CC[C@H](O)C(C)(C)C5[C@H](O)C[C@]43C)[C@@H]2C1 (stereo not given in full),1.49% (inactive)
8,CNC(=S)NNC(=O)c1cccn(Cc2ccccc2)c1=O,3.04% (inactive)
9,CC[C@]1(O)CC2CN(CCc3c([nH]c4ccccc34)[C@@](C(=O)OC)(c3cc4c(cc3OC)N(C=O)[C@H]3[C@@](O)(C(=O)OC)[C@H](OC(C)=O)[C@]5(CC)C=CCN6CC[C@]43[C@@H]65)C2)C1 (stereo not given in full),8% (inactive)
10,COCCn1c(N)c(N(Cc2ccccc2)C(=O)C2CCCCC2)c(=O)[nH]c1=O,7.47% (inactive)
11,C=C1CCN([C@@H](Cc2ccccc2)C(=O)N2CCOCC2)S(=O)(=O)c2ccccc21,39.9% (active)
12,CN1CCN(c2ccccc2NC(=O)COc2ccc(C3CCCCC3)cc2)CC1,2.44% (inactive)
13,CCN(C[C@H]1N[C@@](CC)(C(=O)OC)[C@H]2C(=O)N(C)C(=O)[C@@H]12)C(=O)Nc1ccc(F)cc1,1.26% (inactive)
14,CC1OC2C(OC1C)N(S(C)(=O)=O)CCN2S(C)(=O)=O (stereo not given),3.56% (inactive)
15,CN(C)c1ccc(Nc2c3c4c(cccc4n(C)c2=O)C(=O)c2ccccc2-3)cc1,53.9% (active)
16,Cc1ccc(OCCNC(=O)CNC(=O)c2ccc(C)c(C)c2)cc1,-0.98% (inactive)
17,c1ccc(-n2nnnc2N2CCOCC2)cc1,-16.6% (inactive)
18,COc1ccc(-c2onc3ccc(C(C)=O)cc23)cc1,169% (active)
19,O=C(CCc1ccccc1)Nc1ccc(NC(=O)C2CC2)nc1,8.07% (inactive)
20,COc1ccc(Cc2nnc(N/N=C/c3ccccc3O)[nH]c2=O)cc1OC,2.1% (inactive)
21,CCOc1ccc(C2=CC(c3ccccc3)n3ncnc3N2)cc1 (stereo not given),11.7% (inactive)
22,O=c1[nH]c(=O)c2nc3ccccc3nc2[nH]1,48.7% (active)
23,CN(c1ccccc1)S(=O)(=O)c1ccc2[nH]c(=O)[nH]c2c1,-0.63% (inactive)
24,CCCC(C(=O)n1nc(C)cc1C)C(NS(=O)(=O)c1ccc(C)cc1)c1ccccc1 (stereo not given),2.32% (inactive)
25,Cc1cc(=O)oc2cc(OCC3CC(c4ccccc4Cl)=NO3)ccc12 (stereo not given),4.3% (inactive)
26,COc1ccccc1N1CC(C(=O)NCCN2C(=O)S/C(=C\c3cccnc3)C2=O)CC1=O (stereo not given),4.79% (inactive)
27,COC(=O)CN1C(=O)N/C(=C/c2ccc(OC)c(C)c2OC)C1=O,9.69% (inactive)
28,COc1ccc(OCCCn2cccc2/C=C2/C(=N)N3OC(C)=CC3=NC2=O)cc1,3.29% (inactive)

row,SMILES,inhibition
1,Cc1cc2ccccc2n1CCC(=O)O,50.2% (active)
2,CCn1c(=S)[nH]c2sc3c(c2c1=O)CCCCC3,-5.76% (inactive)
3,COc1cc2c(C(=O)N3CCN(C)CC3)c(CSc3ccccc3)n(C)c2cc1Br,0.62% (inactive)
4,COCCN(C(=O)c1ccccc1F)c1c(N)n(Cc2ccccc2)c(=O)[nH]c1=O,1.28% (inactive)
5,COC(=O)c1cc(C(=O)N(Cc2ccccc2)c2ccccn2)cc([N+](=O)[O-])c1,3.82% (inactive)
6,O=C(CCN1CCc2ccccc2C(O)(c2ccccc2)C1)c1ccc2c(c1)OCCO2 (stereo not given),8.71% (inactive)
7,COc1ccc2[nH]c(=O)c(CN(Cc3cccnc3)S(=O)(=O)c3ccccc3F)cc2c1,8.84% (inactive)
8,C[C@H](NC(=O)c1nc[nH]c1C(=O)N[C@@H](C)C(=O)OC(C)(C)C)C(=O)OC(C)(C)C,0.74% (inactive)
9,COc1ccccc1C(=O)Nc1nc2nc(-c3ccccc3)cc(=O)n2[nH]1,0.62% (inactive)
10,CC(Sc1nnc(-c2cccs2)n1C1CC1)C(=O)NCC1CCCO1 (stereo not given),-1.09% (inactive)
11,COc1ccc(C(C(=O)NC(C)(C)C)N(Cc2ccc(F)cc2)C(=O)CCC(=O)Nc2cc(C)on2)cc1 (stereo not given),3.47% (inactive)
12,COC(=O)c1ccc(CNC(=O)C2CCC(=O)N(Cc3ccccn3)C2)cc1 (stereo not given),0.64% (inactive)
13,O=C(Nc1ccc(Cl)cc1)N1CCc2[nH]c3ccccc3c2C1,7.58% (inactive)
14,COc1ccc(Nc2nc(-c3cccnc3)nc3ccccc23)cn1,100% (active)
15,CC1=CC2=NC(=O)/C(=C/c3coc4ccccc4c3=O)C(=N)N2O1,32.9% (active)
16,COC(=O)c1sc(NC(=S)NC(=O)c2ccc(C)cc2)nc1C,60.9% (active)
17,CCC(=O)Nc1ccc(S(=O)(=O)Nc2c(NC)c3ccccc3oc2=O)cc1,0.71% (inactive)
18,O=S(=O)(c1ccc(Cl)s1)N1CCC2(CC1)OCCO2,-2.17% (inactive)
19,N#C/C(=C\c1ccccc1C(F)(F)F)C(=O)Nc1ccccc1F,0.78% (inactive)
20,CC(C)n1cnc2c(NCc3ccccc3)cc(OCC3CCN(C)CC3)cc21,-21.3% (inactive)
21,COCCOC(=O)c1sc(=S)n(CCOC)c1N,65.8% (active)
22,O=C(OCCOCn1cc(Br)c(=O)[nH]c1=O)c1ccccc1,5.67% (inactive)
23,COc1ccc(C2=CC(c3cccc(OC)c3)n3nnnc3N2)cc1 (stereo not given),14.6% (inactive)
24,O=C(c1cnccn1)N1CCN(S(=O)(=O)c2cccc(Cl)c2)CC1,3.23% (inactive)
25,CC1CCCCC1NC(=O)Cn1c(=O)cnc2ccccc21 (stereo not given),-4.13% (inactive)
26,COc1ccc(-c2nc(CS(=O)CC(=O)NCc3ccccn3)c(C)o2)cc1 (stereo not given),81.7% (active)
27,Cc1ccc(/C=C(\C#N)C(=O)Nc2cccc3ncccc23)o1,59.6% (active)
